From the supplement of paper PMC7366291
Counter-ions that a name gives are not always drawn. ± gives the standard deviation or the standard deviation of the averaged measurements.

Columns and labels:
Conditions in all cases: 25 µM; exposure: 24-48 hpf
[1] = system: Danio rerio Tg(wt1b:EGFP) embryo, pronephros; test: glomerular separation, fold change vs DMSO control; higher = glomeruli further apart (abnormal)
In short: (§1)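 Every feature is expressed as a fold change relative to the averaged DMSO-treated embryos of the same day. The exposure ran from 24 to 48 hpf at 28.5°C, with dechorionated Tg(wt1b:EGFP) zebrafish embryos in HEPES-buffered E3 containing 0.003% PTU, 0.5% DMSO and 25 μM compound. Dorsal pronephros images taken in agarose-filled 96-well plates were reduced to maximum projections, on which 16 reference points were set by hand in Fiji for a macro to compute distances and angles. Values more than 2 SD from the feature mean were not used.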

[2] = system: Danio rerio Tg(wt1b:EGFP) embryo, pronephros; test: glomerular width (mean of left and right), fold change vs DMSO control; higher = wider glomerulus
In short: as §1

[3] = system: Danio rerio Tg(wt1b:EGFP) embryo, pronephros; test: fraction of imaged embryos annotated as normal kidney; higher = less nephrotoxic; extreme values may be limits of the assay
In short: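 Zebrafish embryos carrying Tg(wt1b:EGFP) were dechorionated and exposed to 25 μM compound (0.5% DMSO) between 24 and 48 hpf at 28.5°C. Their pronephroi were imaged by widefield fluorescence, and each embryo was classed by hand from maximum projections. The measure is the fraction of embryos per treatment falling in the normal-kidney category.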

[4] = system: Danio rerio Tg(wt1b:EGFP) embryo, pronephros; test: pronephric angle neck segment to proximal convoluted tubule (mean of left and right), fold change vs DMSO control; higher = larger pronephric angle
In short: as §1

Structure (SMILES) | glomerular separation [1] | glomerular width [2] | fraction of imaged embryos annotated as normal kidney [3] | pronephric angle neck segment [4]
CC(C)(Oc1ccc(Cl)cc1)C(=O)O [Clofibric acid] | 1.17 ± 0.56 | 0.927 ± 0.036 | 0.667 | 1.001 ± 0.0094
COc1cccc2c1C(=O)c1c(O)c3c(c(O)c1C2=O)C[C@@](O)(C(=O)CO)C[C@@H]3O[C@H]1C[C@H](N)[C@@H](O)[C@H](C)O1 [Epirubicin hydrochloride] | 1.93 ± 0.41 | 1.07 ± 0.031 | 0.75 | 0.963 ± 0.053
CC[C@H]1OC(=O)[C@H](C)[C@@H](O[C@H]2C[C@@](C)(OC)[C@@H](O)[C@H](C)O2)[C@H](C)[C@@H](O[C@@H]2O[C@H](C)C[C@H](N(C)C)[C@H]2O)[C@](C)(O)C[C@@H](C)[C@@H]2N[C@@H](COCCOC)O[C@H]([C@H]2C)[C@]1(C)O [Dirithromycin] | 1 ± 0.51 | 0.964 ± 0.041 | 1 | 0.981 ± 0.065
CCOC(=O)C1=C(COCCN)NC(C)=C(C(=O)OC)C1c1ccccc1Cl (centres undefined) [Amlodipine] | 0.923 ± 0.2 | 1.03 ± 0.085 | 1 | 0.983 ± 0.029
CC(=O)N(CC(O)CN(C(C)=O)c1c(I)c(C(=O)NCC(O)CO)c(I)c(C(=O)NCC(O)CO)c1I)c1c(I)c(C(=O)NCC(O)CO)c(I)c(C(=O)NCC(O)CO)c1I (centres undefined) [Iodixanol] | 0.874 ± 0.28 | 1.043 ± 0.0099 | 0.917 | 1 ± 0.048
COc1cc(C(=O)NC2CCCNC2)cc(OC)c1OC (centres undefined) [Troxipide] | 1.14 ± 0.54 | 0.976 ± 0.011 | 0.917 | 0.953 ± 0.027
Cc1onc(-c2c(Cl)cccc2Cl)c1C(=O)N[C@@H]1C(=O)N2[C@@H]1SC(C)(C)[C@@H]2C(=O)O [Dicloxacillin sodium salt hydrate] | 1.24 ± 0.43 | 1.009 ± 0.0084 | 0.818 | 0.998 ± 0.017
Cn1c(=O)c2[nH]cnc2n(C)c1=O [Aminophylline] | 0.664 ± 0.15 | 0.992 ± 0.021 | 1 | 0.871 ± 0.011
CCOC(=O)Nc1ccc2c(c1)N(C(=O)CCN1CCOCC1)c1ccccc1S2 [Moricizine hydrochloride] | 0.635 ± 0.18 | 1.04 ± 0.013 | 0.833 | 0.993 ± 0.055
C[C@H]1O[C@H](O[C@H]2[C@H](O)[C@@H](O)[C@@H](O[C@H]3[C@H](O)[C@@H](O)C(O)O[C@@H]3CO)O[C@@H]2CO)[C@H](O)[C@@H](O)[C@@H]1N[C@H]1C=C(CO)[C@@H](O)[C@H](O)[C@H]1O (some centres undefined) [Acarbose] | 0.951 ± 0.24 | 0.879 ± 0.1 | 0.833 | 1.02 ± 0.014
O=c1[nH]cnc2c1ncn2[C@H]1CC[C@@H](CO)O1 [Didanosine] | 1.24 ± 0.56 | 1.06 ± 0.052 | 0.7 | 0.972 ± 0.041
CCOC(=O)O[C@]1(C(=O)COC(=O)CC)CC[C@H]2[C@@H]3CCC4=CC(=O)C=C[C@]4(C)[C@H]3[C@@H](O)C[C@@]21C [Prednicarbate] | 1.89 ± 0.71 | 1.11 ± 0.066 | 0.417 | 1.03 ± 0.058
CN(C)CC/C=C1/c2ccccc2Sc2ccc(Cl)cc21 [Chlorprothixene hydrochloride] | 0.89 ± 0.23 | 1.034 ± 1.4e-05 | 0.727 | 1.04 ± 0.074
C=CCSCC1Nc2cc(Cl)c(S(N)(=O)=O)cc2S(=O)(=O)N1 (centres undefined) [Althiazide] | 1.08 ± 0.28 | 0.962 ± 0.12 | 0.5 | 1.09 ± 0.083
Nc1cc(N2CCCCC2)nc(N)[n+]1[O-] [Minoxidil] | 0.953 ± 0.24 | 1.05 ± 0.053 | 0.917 | 0.99 ± 0.065
C#CCN[C@@H]1CCc2ccccc21 [Rasagiline] | 1.13 ± 0.38 | 0.994 ± 0.012 | 0.667 | 0.972 ± 0.021
CCCCNc1cc(C(=O)O)cc(S(N)(=O)=O)c1Oc1ccccc1 [Bumetanide] | 1.41 ± 0.43 | 1.08 ± 0.023 | 0.75 | 1 ± 0.022
C[N+](C)(CCOc1ccccc1)Cc1ccccc1.O=C([O-])c1cc2ccccc2cc1O [Bephenium hydroxynaphthoate] | 2.05 ± 0.8 | 0.9959 ± 0.0015 | 0.583 | 1.17 ± 0.053
CN1CCN(CCCN2c3ccccc3Sc3ccc(S(=O)(=O)N(C)C)cc32)CC1 [Thioproperazine dimesylate] | 0.945 ± 0.3 | 0.988 ± 0.028 | 0.917 | 0.945 ± 0.046

Structure (SMILES) | glomerular separation [1] | glomerular width [2] | fraction of imaged embryos annotated as normal kidney [3] | pronephric angle neck segment [4]
CN(C)CCc1c[nH]c2ccc(Cn3cncn3)cc12 [Rizatriptan benzoate] | 0.941 ± 0.29 | 1.01 ± 0.025 | 0.5 | 1.02 ± 0.07
O=c1[nH]c(=O)n(C2CCCO2)cc1F (centres undefined) [Tegafur] | 1.02 ± 0.41 | 1.05 ± 0.057 | 0.917 | 0.991 ± 0.041
CN(C)CCC(c1ccccc1)c1ccccn1 (centres undefined) [Pheniramine maleate] | 0.928 ± 0.19 | 1.07 ± 0.064 | 0.833 | 0.9206 ± 0.0039
NS(=O)(=O)c1cc2c(cc1Cl)NC(C(Cl)Cl)NS2(=O)=O (centres undefined) [Trichlormethiazide] | 0.873 ± 0.36 | 0.992 ± 0.012 | 0.75 | 0.899 ± 0.015
Clc1ccc2c(c1)C(N1CCNCC1)=Nc1ccccc1O2 [Amoxapine] | 1.04 ± 0.33 | 0.9699 ± 0.0014 | 0.75 | 1.02 ± 0.039
O=C(NCCNCC(O)COc1ccc(O)cc1)N1CCOCC1 (centres undefined) [Xamoterol hemifumarate] | 1.01 ± 0.28 | 0.983 ± 0.011 | 1 | 0.98 ± 0.045
Cc1cc(C(=O)NNCc2ccccc2)no1 [Isocarboxazid] | 1.01 ± 0.72 | 1.21 ± 0.067 | 0.25 | 1.382 ± 0.0021
O=C(O)COC(=O)Cc1ccccc1Nc1c(Cl)cccc1Cl [Aceclofenac] | 3.56 ± 1.8 | 1 ± 0.16 | 0.25 | 1.24 ± 0.15
CCN1CCCC(OC(=O)C(c2ccccc2)c2ccccc2)C1 (centres undefined) [Piperidolate hydrochloride] | 0.836 ± 0.28 | 0.997 ± 0.01 | 0.75 | 0.98 ± 0.016
CCOC(=O)O[C@]1(C(=O)OCCl)CC[C@H]2[C@@H]3CCC4=CC(=O)C=C[C@]4(C)[C@H]3[C@@H](O)C[C@@]21C [Loteprednol etabonate] | 1.27 ± 0.56 | 0.884 ± 0.029 | 0.833 | 1.09 ± 0.042
CCCOc1cc(N)ccc1C(=O)OCCN(CC)CC [Propoxycaine hydrochloride] | 0.859 ± 0.24 | 0.982 ± 0.023 | 0.917 | 1.01 ± 0.023
CCCCC1=NC2(CCCC2)C(=O)N1Cc1ccc(-c2ccccc2-c2nnn[nH]2)cc1 [Irbesartan] | 3.04 ± 1.1 | 0.56 ± 0.11 | 0.75 | 1.1 ± 0.022
COc1cc(NS(=O)(=O)c2ccc(N)cc2)nc(OC)n1 [Sulfadimethoxine] | 1.02 ± 0.48 | 1.04 ± 0.014 | 1 | 1.01 ± 0.021
Cc1ccc2c(c1)c1c3n2CCNC3CCC1 (centres undefined) [Pirlindole mesylate] | 0.876 ± 0.33 | 1.07 ± 0.036 | 0.833 | 0.95 ± 0.0043
CCN(CC)CCOC(=O)C(Cc1cccc2ccccc12)CC1CCCO1 (centres undefined) [Nafronyl oxalate] | 1.2 ± 0.63 | 0.945 ± 0.058 | 0.583 | 1.04 ± 0.054
CCCc1cc(C(N)=S)ccn1 [Prothionamide] | 0.957 ± 0.36 | 0.9746 ± 0.0041 | 0.917 | 1.007 ± 0.0083
CC(C[N+](C)(C)C)OC(N)=O (centres undefined) [Bethanechol chloride] | 0.946 ± 0.32 | 1.023 ± 0.0027 | 0.833 | 0.998 ± 0.024
CN1CCC[C@@H]1CCO[C@](C)(c1ccccc1)c1ccc(Cl)cc1 [Clemastine fumarate] | 0.925 ± 0.57 | 1.01 ± 0.058 | 0.818 | 0.9686 ± 0.0025
CN(Cc1cnc2nc(N)nc(N)c2n1)c1ccc(C(=O)N[C@@H](CCC(=O)O)C(=O)O)cc1 [Methotrexate] | 1.19 ± 0.59 | 1.0099 ± 0.0002 | 0.917 | 0.978 ± 0.014

Structure (SMILES) | glomerular separation [1] | glomerular width [2] | fraction of imaged embryos annotated as normal kidney [3] | pronephric angle neck segment [4]
CC(=O)NCCCS(=O)(=O)O [Acamprosate calcium] | 1.02 ± 0.41 | 1.02 ± 0.022 | 0.75 | 0.991 ± 0.053
Nc1nc(=O)[nH]cc1F [Flucytosine] | 0.784 ± 0.38 | 1.0052 ± 0.0006 | 0.75 | 1.003 ± 0.0094
COc1ccc([C@@H]2Sc3ccccc3N(CCN(C)C)C(=O)[C@@H]2OC(C)=O)cc1 [Diltiazem hydrochloride] | 0.914 ± 0.32 | 1.24 ± 0.11 | 0.667 | 1.211 ± 0.0023
CN(C)CCOc1ccc(/C(=C(/CCCl)c2ccccc2)c2ccccc2)cc1 [Toremifene] | 0.881 ± 0.39 | 0.904 ± 0.08 | 0.917 | 1.04 ± 0.018
CC(C)(Oc1ccc(C2CC2(Cl)Cl)cc1)C(=O)O (centres undefined) [Ciprofibrate] | 1.25 ± 0.62 | 0.934 ± 0.023 | 0.818 | 1.082 ± 0.0058
CC[N+](CC)(CC)CCC(O)(c1ccccc1)C1CCCCC1 (centres undefined) [Tridihexethyl chloride] | 1.14 ± 0.4 | 0.925 ± 0.012 | 0.818 | 1.04 ± 0.026
CC(C)C[C@H](NC(=O)[C@@H](O)[C@H](N)Cc1ccccc1)C(=O)O [Ubenimex] | 1.12 ± 0.52 | 1.01 ± 0.048 | 0.833 | 1.01 ± 0.028
COc1cc(NS(=O)(=O)c2ccc(N)cc2)ncn1 [Sulfamonomethoxine] | 0.898 ± 0.44 | 0.946 ± 0.055 | 0.833 | 0.927 ± 0.096
CC(=O)Oc1cccc2c1C(=O)c1c(OC(C)=O)cc(C(=O)O)cc1C2=O [Diacerein] | 0.691 ± 0.2 | 1.1 ± 0.046 | 0.833 | 1.02 ± 0.021
Clc1ccc(C(c2ccccc2Cl)C(Cl)Cl)cc1 (centres undefined) [Mitotane] | 0.566 ± 0.18 | 0.969 ± 0.038 | 0.909 | 1.05 ± 0.049
CC(C)NC[C@H](O)COc1cccc2ccccc12 [(S)-propranolol hydrochloride] | 0.888 ± 0.27 | 1.03 ± 0.017 | 0.75 | 0.9744 ± 0.0062
CCCCC(C)(O)C/C=C/[C@H]1[C@H](O)CC(=O)[C@@H]1CCCCCCC(=O)OC (mixture of isomers) [Misoprostol] | 0.763 ± 0.35 | 0.959 ± 0.024 | 1 | 0.985 ± 0.04
S=c1[nH]cnc2nc[nH]c12 [Mercaptopurine] | 0.832 ± 0.28 | 0.991 ± 0.088 | 0.75 | 0.992 ± 0.07
C[N+]1(C)CCC(OC(=O)C(O)(c2ccccc2)C2CCCC2)C1 (centres undefined) [Glycopyrrolate] | 1.14 ± 0.48 | 1.02 ± 0.055 | 0.583 | 1.06 ± 0.028
CC(=O)O[C@]1(C(C)=O)CC[C@H]2[C@@H]3C=C(Cl)C4=CC(=O)CC[C@]4(C)[C@H]3CC[C@@]21C [Chlormadinone acetate] | 1.26 ± 0.62 | 0.909 ± 0.053 | 0.636 | 1.17 ± 0.093
CN(C)CCN(Cc1ccc(Cl)cc1)c1ccccn1 [Chloropyramine hydrochloride] | 0.981 ± 0.57 | 1.07 ± 0.064 | 0.917 | 0.964 ± 0.016
Cn1c(=O)c2c(ncn2CC(O)CO)n(C)c1=O (centres undefined) [Diprophylline] | 0.977 ± 0.2 | 0.966 ± 0.01 | 0.667 | 1.05 ± 0.051
C=CC1=C(C(=O)O)N2C(=O)[C@@H](NC(=O)/C(=N\O)c3csc(N)n3)[C@H]2SC1 [Cefdinir] | 0.772 ± 0.34 | 1.04 ± 0.029 | 1 | 1.003 ± 0.0083
